Screening results as filed in PubChem BioAssay.
Rows were chosen to be rich in hits. Some 1.7% of all compounds tested hit in one or more screens of this group.
ALOX12 inh = ALOX12 (human) lipoxygenase inhibition; P18054; 580,000 tested, 1.1% active; purified 12hLO, xylenol orange hydroperoxide absorbance; Potency, µM (series often up to 108 µM), without a hit: at the highest dose activity change, negative = inhibition, usual class: inhibitors; further: potency means the concentration at half of the fitted maximal effect; on the % scale 0 is the no-effect control and ±100 the full control effect
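Purified human 12hLO at 150 nM in 25 mM Hepes, 0.01% Triton X-100, pH 7.0, preincubated 15 min at room temperature with compound. Reaction started with 40 uM arachidonic acid, 30 min at room temperature. Hydroperoxide measured by Fe-xylenol orange, 573/405 nm absorbance ratio.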
Glioma ERSR ind = induces the endoplasmic reticulum stress response in human glioma cells; U87-MG GRP78 promoter luciferase reporter, 16 h; Potency, µM, for inactives: top-dose activation, most hits filed as activators; 420,000 tested, 0.02% active; AID 602332; further: potency means the concentration at half of the fitted maximal effect; series mostly up to about 76 µM; % of control where 0% means no effect; nearly all actives have a fitted effect of over 35% in size
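Stably transfected U87-MG human glioma cells carrying a GRP78-based luminescent sensor were seeded at 1000 cells/well, pin-dosed with compounds and incubated 16 h. Luciferase reagent was then added, and end-point luminescence was read after 10 min at room temperature.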
Anesthetic bind = binds horse apoferritin like a general anesthetic; P02791; apoferritin/1-aminoanthracene competitive binding, fluorescence; Potency, µM (titrated, usually from 77.5 µM), without a hit: at the highest dose activity change, negative = displacement, usual class: inhibitors; 350,000 tested, 0.074% active; further: potency means the concentration at half of the fitted maximal effect; on the % scale 0 is the no-effect control and ±100 the full control effect; nearly all actives have a fitted effect of over 20% in size
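Horse-spleen apoferritin (10 uM) in 50% saturated 1-aminoanthracene in PBS was incubated 10 min at room temperature with compound. Fluorescence (ex 380, em 535 nm) was normalized to free and bound 1-AMA, with concentration-response fitted by a four-parameter Hill equation.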
rTrxR1 inhibitor = blocks rat thioredoxin reductase 1. O89049. recombinant rTrxR1, NADPH fluorescence consumption, selenite substrate. Potency, µM (titrated, usually from 114 µM), for the others: top-dose activity change, negative = inhibition, most hits filed as inhibitors. 390,000 tested, 1% active; further: potency means the concentration at half of the fitted maximal effect; on the % scale 0 is the no-effect control and ±100 the full control effect; nearly all actives have a fitted effect of over 65% in size
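Rat TrxR1 (90 nM in the dispensed reagent) was pre-reduced with 400 uM NADPH for 5 min at room temperature, then incubated with compound for 15 min. After 400 uM selenite was added, NADPH fluorescence (Ex 340/Em 450 nm) was followed for 8 min.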
IDH1 R132H inh = blocks human mutant IDH1 R132H enzyme; IDH1-R132H enzyme, NADPH consumption, diaphorase/resazurin fluorescence; Potency, µM (doses to about 76.6 µM), for the others: at the highest dose activity change, negative = inhibition, most hits filed as inhibitors; 390,000 tested, 0.093% active; further: potency means the concentration at half of the fitted maximal effect; on the % scale 0 is the no-effect control and ±100 the full control effect; nearly all actives have a fitted effect of over 65% in size
Target sequence (O75874 whole entry R132H, stated change not applied): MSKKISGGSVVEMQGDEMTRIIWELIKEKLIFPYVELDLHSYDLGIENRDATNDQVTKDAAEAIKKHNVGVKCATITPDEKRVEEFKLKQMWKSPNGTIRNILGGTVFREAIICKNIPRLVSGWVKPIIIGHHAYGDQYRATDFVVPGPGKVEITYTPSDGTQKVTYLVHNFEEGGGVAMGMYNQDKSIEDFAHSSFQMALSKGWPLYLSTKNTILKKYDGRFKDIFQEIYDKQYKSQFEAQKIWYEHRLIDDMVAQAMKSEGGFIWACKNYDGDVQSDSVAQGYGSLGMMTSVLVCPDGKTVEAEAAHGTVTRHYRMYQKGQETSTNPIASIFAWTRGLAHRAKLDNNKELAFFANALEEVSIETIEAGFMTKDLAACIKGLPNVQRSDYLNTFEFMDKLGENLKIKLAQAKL
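IDH1-R132H (0.5 ug/mL dispensed) in pH 7.5 Tris buffer was preincubated 30 min with compound, then given a substrate mix of 0.016 mM NADPH and 2 mM alpha-KG for 80 min at room temperature; remaining NADPH was read by diaphorase/resazurin fluorescence.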
TrxR1 substrate = rat thioredoxin reductase 1 substrate activity. AID 588456. 390,000 tested, 0.01% active. O89049. Potency, µM (doses to about 114 µM), without a hit: at the highest dose activity change, negative = substrate turnover. purified TrxR1 substrate turnover, NADPH consumption readout; further: potency means the concentration at half of the fitted maximal effect; on the % scale 0 is the no-effect control and ±100 the full control effect; nearly all actives have a fitted effect of over 50% in size
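Rat TrxR1, dispensed at 90 nM, was prereduced with 400 uM NADPH (final) for 5 min at ~22 deg C, then incubated with compound 15 min before 400 uM selenite. A first-read NADPH fluorescence drop versus no-compound background flagged substrates.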
Resorufin autofl = counter-screen for mutant IDH1 inhibitors: fluorescence interference | shares compounds with IDH1 R132H inh | Resorufin detection reagent fluorescence interference, cell-free | inhibition of signal, % at 51.2 µM | 750 tested, under 10 active | AID 623980;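 further: 0% = wells with normal resorufin and full inhibition = wells lacking resorufin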
WT IDH1 inh = selectivity of mutant IDH1 inhibitors: human wild-type IDH1. shares compounds with IDH1 R132H inh. WT IDH1 enzyme, NADPH diaphorase/resazurin fluorescence. Potency, µM (series often up to 115 µM), inactives show at the top dose activity change, negative = inhibition, hits mostly inhibitors. 750 tested, 9% active;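 further: potency means the concentration at half of the fitted maximal effect; 0% = full WT IDH1 enzyme control and full inhibition = no enzyme wells; nearly all actives have a fitted effect of over 55% in size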
Target sequence (O75874 whole entry, looked up): as the sequence (O75874 whole entry R132H, stated change not applied) above, with H132R counted along it
mIDH1 confirm = mutant IDH1 (human) inhibition, confirmed. shares compounds with IDH1 R132H inh. IDH1 R132H enzyme, NADPH diaphorase/resazurin fluorescence. Potency, µM (highest dose often 76.6 µM), for inactives: top-dose activity change, negative = inhibition, hits mostly inhibitors. 750 tested, 83% active; further: potency means the concentration at half of the fitted maximal effect; nearly all actives have a fitted effect of over 50% in size
* hit, by the source's call; u = inconclusive; x = no result given; [ ] = remark or other dose. The call rests on the fitted dose curve; in most records, active means well fitted curve in the direction sought with a large enough effect; inconclusive means small, poorly fitted or top-dose-only effect, or another doubt; inactive means no such curve, though single readings can be large; an effect the other way counts as inactive or inconclusive.

SMILES | ALOX12 inh | Glioma ERSR ind | Anesthetic bind | rTrxR1 inhibitor | IDH1 R132H inh | TrxR1 substrate | Resorufin autofl | WT IDH1 inh | mIDH1 confirm
COc1cc(=O)n2c(c1C(=O)Nc1ccc(C)cc1C)CCCC2 | 18% | x | x | x | x | x | x | x | x
Cc1ccc(N2CCC(NC(=O)Cc3cccc(F)c3)C2=O)cc1 (centres undefined) | 8% | x | x | x | x | x | x | x | x
Cn1cccc1C(=O)N1[C@@H]2CC[C@H]1CC(NC(=O)c1ccc(F)cc1)C2 (some centres undefined) | 31% | x | x | x | x | x | x | x | x
CCCc1nc2ccc(C(=O)OC)cn2c1Cc1ccccc1 | u | -2% | x | x | x | x | x | x | x
Cn1ncc2c(Nc3cccc(Cl)c3)nc(Nc3cccc(Cl)c3)nc21 | u | -13% | -14% | 4%[57.1 µM] | u | 11%[57.1 µM] | -19 | u | 5.6µM*
N#CC1=C(N)NC(SCC(=O)Nc2ccc(Br)cc2)=C(C#N)C12CCCCC2 | 0% | -14% | u | 15%[57.1 µM] | u | -25%[57.1 µM] | 1 | 7% | 22µM*
Cc1ccc(Nc2cc(C)c(C#N)c3nc4ccccc4n23)c(C)c1 | -16% | -2% | -2% | u | 40µM* | 9% | 1 | -2% | 14µM*
CCc1ccc(C2c3c(-c4cc(C)ccc4O)n[nH]c3C(=O)N2Cc2cccnc2)cc1 (centres undefined) | u | 10% | -17% | 1% | 28µM* | -9% | -7 | -3% | 16µM*
COc1ccc(NC(=O)c2cc3c(N4CCCC4)nc(C)cn3n2)c(OC)c1 | 30% | x | x | x | x | x | x | x | x
COc1cccc(N(C(=O)Cc2cccs2)C(C(=O)NC2CCCC2)c2ccncc2)c1 (centres undefined) | 5% | 0% | 3% | 0% | -10% | -3% | x | x | x
CCCCc1ccc(/C=C2/C(=O)ON=C2c2ccccc2)s1 | -26% | -6% | -17% | -6% | 1% | -9% | x | x | x
CN1C=CC2=C(C#N)C(N)C(C#N)(C#N)[C@H](c3ccccc3)[C@H]2C1 (some centres undefined) | -7% | 0% | 74% | 13% | u | 40% | 2 | 38% | u
Cc1cc(C)cc(N(C(=O)Cc2cccs2)C(C(=O)NC2CCCCC2)c2ccccn2)c1 (centres undefined) | -43% | 1% | -14% | 1% | u | -5% | 3 | 10% | 14µM*
Cc1nn(-c2ccccc2)c(Cl)c1CN(C(=O)CCl)c1ccc(Cl)cc1 | u | -14% | 4% | 22µM* | 52µM* | -10% | -2 | -2% | 28µM*
Cc1ccc(NC(=O)N2CCc3c(sc4c3CCCC4)C2c2ccccc2)cc1F (centres undefined) | -12% | 1% | 41% | 13%[57.1 µM] | -2% | 3%[57.1 µM] | x | x | x
Cc1ccc(-n2c(=S)sc3c(=O)n(-c4ccc(F)cc4)c(SCC(=O)O)nc32)cc1C | 0% | 11% | 0% | -1% | u | -11%[57.1 µM] | -22 | 0% | 13µM*
Cc1cccc(-c2c3c(=O)n(C)c(=O)n(C)c3cn2-c2cc(N)c(Cl)cc2Cl)c1 | 1% | -2% | 3% | 15% | 35µM* | 13% | -2 | -21% | u
CCc1cccc(CC)c1-n1c(SCC(=O)N2CCc3ccccc3C2)nnc1-c1cccnc1 | u | -4% | -2% | 9% | 52µM* | 1% | -1 | 1% | 14µM*
